# Measurements from PubChem BioAssay.
# Values joined by “and” are separate entries in the source; they are usually repeats but may differ in a detail not shown here. Identical values can stand only once. Active and inactive are the calls of the source.
# Key:
# Albumin (Bos taurus) = Albumin (Bos taurus) (UniProt P02769); test: bovine serum albumin binders on microarray, profiling panel, artefact control for SMM control protein annotation, biochemical, small-molecule microarray, Alexa647 label, 635/667 nm fluorescence (AID 1118); conditions: BSA-A647 binding, fluorescence 635 nm, higher = more signal;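 also: score merges 667 nm emission intensity and signal-to-noise per printed compound spot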
# [1] = small-molecule microarray binders of probe aXIP, primary screen, biochemical, NeuroSMM set, 635/667 nm fluorescence (AID 1119); conditions: higher = more signal, called active from +8 up or from −8 down;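 also: probe is the protein aXip251-270 applied at 1 µg/mL to compound-printed slides; binding of probe to printed compounds measured as 667 nm fluorescence plus signal to noise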
# [2] = small-molecule binders of probe aNOTCH3, primary screen, biochemical, small-molecule microarray, 635/667 nm fluorescence (AID 1120); conditions: higher = more signal;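 also: probe is a biotin-tagged antibody raised against NOTCH3 rather than NOTCH3 protein; score merges spot fluorescence near 667 nm with spot signal to noise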
# [3] = small-molecule binders of probe aNOTCH2, primary screen, biochemical, small-molecule microarray, 635/667 nm fluorescence (AID 1121); conditions: higher = more signal;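 also: score merges feature fluorescence read at 667 nm with its signal to noise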
# [4] = biological target: Carbonic anhydrase 2 (Homo sapiens) (UniProt P00918); test: CAII small-molecule binders, profiling panel, biochemical, small-molecule microarray, Alexa647-labelled CAII (AID 1122); conditions: CAII-A647 binding fluorescence, higher = more signal
# [5] = COS7 lysate on small-molecule microarray, probe aHis, 635 nm (AID 1123); conditions: COS7 cell lysate, fluorescence, higher = more signal;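 also: z-score combines 667nm fluorescence intensity with signal-to-noise per printed compound spot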
# [6] = compound binding in COS7 lysate, probe aLAP1, primary screen, cell lysate, small-molecule microarray (AID 1124); conditions: probe aLAP1, fluorescence, higher = more signal;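 also: lysate comes from COS7 cells expressing LAP1 and is applied at 0.3 µg/mL; score merges spot fluorescence near 667 nm with signal-to-noise over triplicate slides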
# Sam68 (KHDRBS1) = test: Sam68 small-molecule binders, primary screen, biochemical, small-molecule microarray, 635 nm fluorescence (AID 1125); conditions: small-molecule microarray binding, higher = more signal;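 also: score merges 667 nm channel intensity with signal to noise over triplicate slides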
# [7] = test system: Chordin-like protein 2 (CHRDL2); test: CHRDL2 small-molecule binders, primary screen, biochemical, small-molecule microarray, 635 nm fluorescence (AID 1126); conditions: small-molecule microarray binding, fluorescence 635 nm; higher = more signal;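 also: printed compound slides probed with Chrdl2 protein at 4 µg/mL for 1 h at 4 C; score merges 667 nm emission intensity with signal to noise over three replicate slides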
# [8] = biological target: Concanavalin-A (Canavalia ensiformis) (UniProt P02866); test: ConA small-molecule binders, primary screen, artefact control for SMM control protein annotation, biochemical, small-molecule microarray, Alexa647 label, 635 nm (AID 1127); conditions: ConA-A647 binding fluorescence, higher = more signal;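 also: z combines 667 nm emission intensity with signal-to-noise across three replicate slides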
# Concanavalin-A (Canavalia ensiformis), sequence (P02866 whole entry, looked up): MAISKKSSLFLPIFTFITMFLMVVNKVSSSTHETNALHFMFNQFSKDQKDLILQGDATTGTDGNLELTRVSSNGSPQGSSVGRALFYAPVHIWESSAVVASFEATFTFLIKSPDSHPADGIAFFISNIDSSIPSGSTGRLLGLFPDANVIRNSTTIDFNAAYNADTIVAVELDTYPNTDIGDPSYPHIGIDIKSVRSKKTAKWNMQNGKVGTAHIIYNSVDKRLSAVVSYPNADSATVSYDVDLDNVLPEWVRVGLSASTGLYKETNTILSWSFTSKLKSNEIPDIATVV
# Albumin (Bos taurus), sequence (P02769 whole entry, looked up): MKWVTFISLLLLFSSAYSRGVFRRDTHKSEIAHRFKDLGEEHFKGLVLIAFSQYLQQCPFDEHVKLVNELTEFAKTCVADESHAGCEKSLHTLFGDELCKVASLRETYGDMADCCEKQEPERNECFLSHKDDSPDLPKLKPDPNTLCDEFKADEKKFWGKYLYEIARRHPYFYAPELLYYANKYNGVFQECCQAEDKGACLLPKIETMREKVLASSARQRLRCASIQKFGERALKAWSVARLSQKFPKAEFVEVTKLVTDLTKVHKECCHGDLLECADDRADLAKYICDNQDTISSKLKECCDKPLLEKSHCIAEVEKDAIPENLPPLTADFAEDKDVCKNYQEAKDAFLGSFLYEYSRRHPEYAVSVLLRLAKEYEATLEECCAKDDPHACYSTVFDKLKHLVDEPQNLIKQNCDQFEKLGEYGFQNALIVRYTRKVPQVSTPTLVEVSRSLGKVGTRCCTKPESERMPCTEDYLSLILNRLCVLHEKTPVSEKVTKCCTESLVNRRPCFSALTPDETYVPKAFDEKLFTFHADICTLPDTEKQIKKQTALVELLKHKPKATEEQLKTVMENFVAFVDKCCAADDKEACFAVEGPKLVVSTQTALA
Compound,composite z-score (Albumin (Bos taurus)),composite Z-score [1],composite z-score [2],composite z-score [3],composite z-score [4],composite z-score [5],composite z-score [6],composite z-score (Sam68 (KHDRBS1)),composite z-score [7],composite z-score [8]
COC(=O)[C@@]1(Cc2ccc(OC)cc2)[C@H]2c3cc(C(=O)N(C)C)n(Cc4ccc(O)c(OC)c4)c3C[C@H]2CN1C(=O)c1ccccc1,1.03 and 0.843,-0.0164 (inactive) and -0.483 (inactive),0.359 and 0.68,0.357 and 0.124,0.893 and 0.406,1.81 and 2.81,1.17 and 0.341,0.725 and 1.22,-1.12 and -0.44,0.311 and 0.836
COC(=O)C1=C(C)N(Cc2ccccc2)C2=C3C(=O)CCC[C@@H]3[C@@](O)(C(=O)OC)C(=O)N2[C@@H]1c1ccccc1,0.0476 and 0.354,-0.0521 (inactive) and -0.191 (inactive),-0.0077 and 0.178,-0.125 and -0.114,0.362 and 0.0465,0.0949 and 0.111,-0.0012 and 0.0654,0.368 and -0.0561,0.674 and 0.24,0.596 and -0.917
C=CCN(C(=O)C1N(c2ccc(CCO)cc2)C(=O)C2C(C(=O)O)C3C=CC21O3)c1ccc(OC)cc1 (stereo not given),-0.326 and -0.0621,-0.177 (inactive) and -0.773 (inactive),-0.285 and -0.585,-0.14 and -0.0932,0.93 and 0.471,-0.188 and -0.412,-0.0393 and -0.133,0.0118 and -1.55,-0.726 and -2.53,0.287 and -1.64
O=C(NN=C1C[C@@H](O)[C@@H](O)[C@@H]2[C@@H]3C(=O)N(Cc4ccc5c(c4)OCO5)C(=O)[C@@H]3CC[C@H]12)OCc1ccccc1,-0.401,-0.0252 (inactive),0.157,-0.11,-0.612,-0.648,-0.21,0.0918,-0.556,-0.232
C=CCN(C(=O)C1N(CCCCCCO)C(=O)C2C(C(=O)O)C3C=CC21O3)C(C)(C)C (stereo not given),-0.171 and -1.11,0.148 (inactive) and -0.707 (inactive),-0.695 and -0.55,-0.217 and -0.192,0.987 and 0.958,-0.712 and 0.0575,-0.729 and -0.646,-1.73 and -0.275,-4.11 and -4.07,-0.974 and -2.94
CC(C)OC(=O)C=C1C[C@@H](c2cccc(C(F)(F)F)c2)O[C@@H](c2cccc(C(F)(F)F)c2)O1,0.516 and 0.8,-0.313 (inactive) and -0.0102 (inactive),-0.166 and -0.257,-0.0597 and -0.118,0.407 and 0.738,2.3 and 0.841,1.56 and 0.103,-0.167 and 1.11,-0.24 and -0.619,0.711 and 1.06
C=CCN(C(=O)C(c1cccs1)N(C(=O)/C=C\C(=O)O)C(C)(C)CO)C(C)(C)C (stereo not given),0.649 and 0.333,-1.12 (inactive) and 0.108 (inactive),-0.289 and -0.358,-0.172 and -0.0728,0.786 and 0.805,0.414 and 0.831,-0.68 and 0.64,0.0206 and -0.225,-1.43 and -1.27,-0.625 and -0.54
CCC[C@@H]1C[C@@]1(CCC)[C@@H](NC(=O)c1ccc(-c2ccccc2)cc1)c1cccc(Cl)c1,-0.0449 and 0.93,-0.281 (inactive) and -0.599 (inactive),1.31 and -0.0569,0.723 and 0.0809,0.305 and 0.812,2.51 and 1.41,0.421 and -0.244,-0.546 and 0.593,0.844 and -0.561,-1.47 and 0.217
CC(CO)N1C(=O)[C@@H]2C3C(=O)OCCC=C[C@H]3OC23C=CCN(C(C)(C)C)C(=O)[C@@H]13 (stereo not given in full),0.231 and -0.322,-0.734 (inactive) and 0.825 (inactive),-0.34 and 0.037,-0.211 and -0.14,0.863 and 0.837,-0.329 and 0.395,0.241 and 1.27,-0.349 and 0.36,-1.5 and -0.54,-2.13 and -0.887
CC(=O)OC[C@H]1O[C@H](C#CC(C)(C)C)C=C[C@@H]1OC(C)=O,0.895,-0.0921 (inactive),0.116,-0.0649,0.813,1.6,0.164,1.22,0.411,1.09
COC(=O)C1=C(C)N(Cc2ccccc2)[C@]23O[C@](C(=O)OC)(C(=O)N2[C@@H]1c1ccccc1)[C@H]1CCCC(=O)[C@H]13,-0.0265 and -0.0851,-0.138 (inactive) and -0.0964 (inactive),0.19 and -0.136,-0.0116 and -0.0649,0.311 and -0.0597,0.685 and -0.0027,0.26 and -0.0668,0.174 and 0.227,0.228 and 0.551,1 and 0.279
C=CC[C@@H](O)c1ccc(OCCO)cc1,-0.155 and -0.308,0.0022 (inactive) and 0.259 (inactive),-0.506 and -0.643,-0.222 and -0.176,0.492 and 0.807,-0.638 and -0.478,-0.585 and -0.612,-0.813 and -0.661,-1.56 and -1.81,-0.831 and -1.48
Cc1ccc(S(=O)(=O)N[C@H]2COC(=O)[C@@H](Cc3ccccc3)NC(=O)[C@@H](C)COC(=O)CC=C[C@@H]2C)cc1,-0.92 and -0.489,0.103 (inactive) and 0.304 (inactive),-0.279 and -0.132,-0.162 and -0.185,-0.363 and 0.129,-0.902 and 0.614,-0.221 and -0.16,-0.309 and 0.663,0.748 and 0.691,0.117 and 0.0745
Cc1ccc(S(=O)(=O)OC[C@@H]2CN3[C@@H](CC[C@@H](C)[C@@H]3c3ccc(Br)cc3)C(=O)O2)cc1,0.278 and 0.51,-0.19 (inactive) and 0.177 (inactive),0.062 and 0.0051,-0.124 and -0.0326,0.11 and 0.427,-0.0886 and 0.315,-0.162 and 0.565,0.418 and 0.99,0.251 and 0.327,0.446 and 0.54
